PP5 primary: PP5 (human) phosphatase inhibition; 0.18% of 320,000 active; AID 1987; P53041; inhibition, % at 6.7 µM; purified PP5c, OMFP substrate fluorescence;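 active = inhibition above the campaign's mean inhibition across all tested compounds plus 3 SD, cut at about 9.5% in these data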;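 note: 0% = DMSO only and 100% = 100 µM cantharidin control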
EBNA-1 inhibitor: blocks EBNA-1 binding to DNA; EBNA-1 DNA binding, fluorescence polarization; inhibition, % at 14.8 µM; 0.34% of 300,000 active; AID 1950; in the data active = inhibition above about 28%
PP1 inh: blocks human PP1-alpha phosphatase, a PP5 counter-screen. P62136. purified PP1alpha, OMFP fluorescence. inhibition, % at 6.7 µM. 0.9% of 320,000 active. AID 2235;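 active = inhibition above the mean inhibition of all tested compounds plus 3 SD, computed separately for each screening campaign, cut at about 15% in these data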
Target sequence (P62136 whole entry, looked up): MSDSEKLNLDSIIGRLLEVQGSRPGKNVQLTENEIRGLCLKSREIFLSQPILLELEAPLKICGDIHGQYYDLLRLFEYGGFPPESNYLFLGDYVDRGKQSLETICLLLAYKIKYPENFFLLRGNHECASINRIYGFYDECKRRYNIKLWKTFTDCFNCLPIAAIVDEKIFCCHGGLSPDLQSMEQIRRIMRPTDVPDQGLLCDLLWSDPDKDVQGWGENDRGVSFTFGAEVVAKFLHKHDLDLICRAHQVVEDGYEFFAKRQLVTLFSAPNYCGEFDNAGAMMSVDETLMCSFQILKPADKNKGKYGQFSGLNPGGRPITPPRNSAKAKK
bovine MsrA act: activates bovine MsrA enzyme; AID 602163; purified bovine MsrA, absorbance read-out; 0.3% of 360,000 active; activation, % at 10.6 µM; in the data active = activation above about 7.5%;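 note: 0% = vehicle and 100% = reference activator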
ZTA DNA inh: counter-screen for EBNA-1 inhibitors: inhibitors of Epstein-Barr virus ZTA; ZTA-DNA binding, fluorescence polarization; inhibition, % at 11 µM; P03206; 0.15% of 320,000 active; in the data active = inhibition above about 33%
MsrA inhibitor: inhibits bovine methionine sulfoxide reductase A. 0.75% of 360,000 active. inhibition, % at 15.5 µM. purified bovine MsrA, absorbance read-out; in the data active = inhibition above about 4.5%;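 note: 0% = vehicle wells with enzyme and 100% = reference inhibitor wells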
Numbers without * were called inactive; / = not tested or not shown; + = active, no number. The list is not random: actives were taken first. Their share in the collection is about 2.3%.

SMILES | PP5 primary | EBNA-1 inhibitor | PP1 inh | bovine MsrA act | ZTA DNA inh | MsrA inhibitor
Nc1ccc(NC(=O)c2ccc(C(=O)Nc3ccc(N)cc3)cc2)cc1 | 1 | -2 | 16* | -2 | -10 | 1
CC1(C)Cc2c(C#N)c(N3CCN(C(=O)c4ccccc4Cl)CC3)nc(-c3ccco3)c2CS1 | 4 | 8 | 17* | -5 | 0 | 1
CCC(/C=N/NC(=O)CCCCC(=O)N/N=C/C(CC)CC)CC | 0 | -2 | -3 | -8 | -3 | 0
CN1CCCCC(NC(=O)c2cccc(F)c2)C1=O (stereo unspecified) | / | / | / | / | / | 0
COc1ccccc1/C=C/C=N/NC(=O)c1ccccn1 | 0 | -5 | -1 | -6 | 4 | 4.6*
CC1CCc2nc(NC(=O)Cc3cccs3)sc2C1 (stereo unspecified) | 1 | 3 | 2 | -2 | -4 | 1
COc1cc2cc(C(=O)Nc3ccc4c(c3)OCCO4)[nH]c2cc1OC | 5 | 5 | -2 | -5 | -14 | 4.6*
COc1ccccc1OC(=O)Cc1cccc2ccccc12 | 3 | -7 | 0 | 0 | 0 | /
COC(=O)c1ccc(CSc2nnc(NC(=O)C3CC(=O)N(c4ccc5c(c4)OCCO5)C3)s2)cc1 (stereo unspecified) | 3 | -5 | 15* | -3 | 3 | 0
O=C(CSc1ccc(Cl)cc1)Nc1ccccc1N1CCN(C(=O)c2ccc(Cl)cc2)CC1 | 1 | 3 | 15* | -4 | 3 | 0
O=C(CCCn1nnnc1CN1CCOCC1)N1CCN(c2ccccc2F)CC1 | 0 | -7 | 15* | -4 | -2 | 1
O=C(Oc1cc2oc(=O)cc(-c3ccccc3)c2cc1Cl)C1CCCCC1 | 2 | 2 | -1 | -2 | -6 | 18*
Cc1cc(N)ncc1[N+](=O)[O-] | / | / | / | -7 | / | 4.6*
COc1ccc(-c2nc(SCc3ccccc3)n(S(C)(=O)=O)n2)cc1 | 11* | 7 | 2 | -2 | 17 | 0
O=C(NNC(=O)c1cc2ccccc2[nH]1)OCc1ccccc1 | / | / | / | -1 | / | -1
Cc1ccc(S(=O)(=O)NC(=O)Nc2ccc(N(C)C)cc2)cc1 | 1 | + | 6 | -2 | + | 1
CCC(c1nnnn1CCc1ccccc1)N(Cc1ccco1)Cc1cc2c(C)ccc(C)c2[nH]c1=O (stereo unspecified) | 1 | 0 | 16* | -2 | -2 | 1
Cc1cc(-c2cc(NC(=O)Cc3c[nH]c4ccccc34)ccc2N(C)c2cccnc2)ccc1F | / | / | / | / | / | 0
O=C(/C=C/c1ccccc1[N+](=O)[O-])Nc1ccc(S(=O)(=O)Nc2ncccn2)cc1 | -1 | 3 | -3 | -5 | 6 | 2
O=C(NCCc1ccccc1Cl)[C@@H]1CCCN1C(=O)[C@H](Cc1cccnc1)NC(=O)N1CCOCC1 | / | / | / | / | / | 2
CCN(CC)c1ccc(/C=N/NC(=O)Nc2ccccc2)cc1 | 0 | -2 | 1 | -3 | 11 | 3
Cc1nn(-c2ccccc2)c(Cl)c1/C=C1\SC(=S)N(CCCCCC(=O)O)C1=O | 1 | 7 | 16* | -4 | 3 | 1
CC(C)(C)OC(=O)NCCCC[C@H](NC(=O)c1[nH]cnc1C(=O)N[C@@H](Cc1ccccc1)C(=O)OC(C)(C)C)C(=O)OC(C)(C)C | 9 | 6 | 15* | -2 | -3 | 2
O=C(CSc1nc2ccccc2c(=O)n1-c1ccccc1)c1c[nH]c2ccccc12 | 2 | 37* | 6 | -1 | -2 | 0
O=C(Nc1ccc(NC(=S)NC(=O)c2ccco2)cc1)c1ccccc1 | -1 | 5 | -2 | -4 | -3 | 1
SMILES | PP5 primary | EBNA-1 inhibitor | PP1 inh | bovine MsrA act | ZTA DNA inh | MsrA inhibitor
COc1ccc(N2C(=O)CN=C2Nc2nc(C)cc(C)n2)cc1 | 1 | 11 | -3 | -1 | 30 | 4.5*
O=C1CSC(=Nc2ccc(O)cc2)N1c1ccc(O)cc1 | -1 | 6 | -1 | -9 | -17 | 1
Cc1ccc(/C=N/n2c(-c3ccncc3)n[nH]c2=S)o1 | 4 | 3 | 0 | 0 | -4 | 1
CN(C)CCCNc1nc(-c2ccc(Cl)cc2)nc2ccccc12 | 0 | 3 | 0 | -2 | 13 | 6.0*
CCOc1ccccc1C(=O)NC(C(=O)OCC(=O)Nc1nnc(-c2ccccc2)o1)C(C)C (stereo unspecified) | 1 | 1 | 16* | -8 | 2 | /
C=CCNC(=S)Nc1sc2c(c1C(=O)OCC)CC(C)(CC)OC2 (stereo unspecified) | -2 | -10 | 1 | 3 | -17 | 4.6*
CN1/C(=C\C(=O)C[n+]2ccc3ccccc3c2)C(C)(C)c2ccccc21 | / | / | / | -5 | / | 3
